# In publication PMC5540273 (PLoS ONE, 2017):
# Assays:
# Conditions in all cases: concentration: 1 μM, replicates: in singlicate; n = 1
# RIPK1 = system: RIPK1
# RIPK2 = system: RIPK2
# RIPK4 = system: RIPK4
# RIPK5 = system: RIPK5
# ROCK1 = system: ROCK1
# ROCK2 = system: ROCK2
# ROS1 = system: ROS1
# [1] = system: RPS6KA4(Kin.Dom.1-N-terminal)
# [2] = system: RPS6KA4(Kin.Dom.2-C-terminal)
# [3] = system: RPS6KA5(Kin.Dom.1-N-terminal)
# [4] = system: RPS6KA5(Kin.Dom.2-C-terminal)
# [5] = system: T1, RSK1(Kin.Dom.1-N-terminal)
# T1 construct: gene RPS6KA1
# [6] = system: T2, RSK1(Kin.Dom.2-C-terminal)
# T2 construct: gene RPS6KA1
# [7] = system: T3, RSK2(Kin.Dom.1-N-terminal)
# T3 construct: gene RPS6KA3
# [8] = system: T4, RSK2(Kin.Dom.2-C-terminal)
# T4 construct: gene RPS6KA3
# [9] = system: T5, RSK3(Kin.Dom.1-N-terminal)
# T5 construct: gene RPS6KA2
# [10] = system: T6, RSK3(Kin.Dom.2-C-terminal)
# T6 construct: gene RPS6KA2
# [11] = system: T7, RSK4(Kin.Dom.1-N-terminal)
# T7 construct: gene RPS6KA6
# [12] = system: T8, RSK4(Kin.Dom.2-C-terminal)
# T8 construct: gene RPS6KA6
# S6K1 = system: S6K1
# 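Also: KINOMEscan kinase panel screen.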
SMILES,%Inh (RIPK1) [%],%Inh (RIPK2) [%],%Inh (RIPK4) [%],%Inh (RIPK5) [%],%Inh (ROCK1) [%],%Inh (ROCK2) [%],%Inh (ROS1) [%],%Inh [1] [%],%Inh [2] [%],%Inh [3] [%],%Inh [4] [%],%Inh [5] [%],%Inh [6] [%],%Inh [7] [%],%Inh [8] [%],%Inh [9] [%],%Inh [10] [%],%Inh [11] [%],%Inh [12] [%],%Inh (S6K1) [%]
Cc1ccc(C)c(NC(=O)NCCNc2ccnc(Nc3ccc(F)cc3)n2)c1 [GSK1379878],4,0,0,9,7,0,16,0,0,0,5,0,0,0,0,0,0,0,0,0
CC(C)(C)OC(=O)NC1CCCN(c2cc(-c3ccc4c(N)n[nH]c4c3)nc(N)n2)C1 (stereo not drawn) [GSK2286096],0,8,14,0,0,0,0,0,0,0,0,26,0,27,100,0,0,36,23,2
Nc1nc(-c2ccccn2)c(-c2ccnc3ccccc23)s1 [GW548057],16,15,2,14,27,33,1,12,0,21,33,5,39,0,9,0,1,0,76,0
Cl.Cn1ccc(-c2cccc(Nc3ccnc4cc(-c5nccs5)ccc34)c2)n1 [GW525701],0,16,23,0,26,39,0,0,0,24,39,0,0,8,21,2,13,0,7,0
OCCOCCn1ccc2ncnc(Nc3ccc(Oc4cccc(Cl)c4)c(Cl)c3)c21,0,48,0,0,0,0,0,17,0,0,0,0,0,0,0,3,4,0,2,0
CCc1nc(-c2cccc(N(C)S(=O)(=O)c3ccccc3)c2)c(-c2ccnc(Nc3ccc(N4CCN(C(C)=O)CC4)nc3)n2)s1 [GSK1645895],0,90,18,10,0,0,0,0,0,0,2,26,24,0,1,8,23,0,20,7
CCc1nc(-c2cccc(C)c2)c(-c2ccnc(NC(=O)c3ccccc3)c2)s1,0,52,42,0,35,0,0,0,8,3,1,0,53,0,39,0,5,–,46,0
Fc1cccc(COc2ccc(Nc3ncnc4nn5ccccc5c34)cc2Cl)c1 [GW689066],0,0,0,0,40,33,1,17,0,0,0,4,0,0,0,0,0,0,0,0
Cc1ccc(NC(=O)c2cccc(C#N)c2)cc1-c1ccc(C(=O)Nc2ccncc2)cc1 [GSK1398463],2,3,38,8,22,0,0,9,0,26,1,24,0,0,6,9,0,0,1,11
Cl.O=S(=O)(c1cccc(F)c1)c1ccc(Nc2ncnc3cc(Br)sc23)cc1Cl [GSK306886],29,42,0,16,9,14,12,16,0,0,4,17,17,0,0,0,31,0,14,0
COc1ccc(NC(=O)Nc2ccc(C)c(-c3ccc(C(=O)Nc4ccncc4)cc3)c2)cc1 [GSK1398475],16,2,1,0,0,0,0,0,0,0,0,16,3,0,0,0,0,0,22,0
